TDP1 cell CPT: DT40-hTDP1 cell growth loss with CPT. chicken DT40 Tdp1-/-;hTDP1 cells + 20 nM CPT, ATP luminescence, 48 h. AID 686979. hit rate 12% among 420,000. Potency, µM (series often up to 46.2 µM), for the others: top-dose activity change, negative = growth inhibition, hits mostly inhibitors; also: potency is read from the fitted curve at half-maximal effect; nearly all actives have a fitted effect of over 55% in size
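Chicken DT40 Tdp1-/- cells stably complemented with human TDP1 were seeded at 400 cells/well in medium containing 20 nM camptothecin, exposed to pin-transferred compounds, and grown at 37 °C for at least 48 hr. Viability was read as ATP luminescence.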
TDP1 cell noCPT: qHTS for Inhibitors of human tyrosyl-DNA phosphodiesterase 1 (TDP1): qHTS in cells in absence of CPT | DT40 Tdp1-/- hTDP1 cells, no CPT, ATP luminescence, 48 h | Potency, µM (series often up to 46.2 µM), for the others: at the highest dose activity change, negative = growth inhibition, usual class: inhibitors | hit rate 15% among 420,000; also: potency is read from the fitted curve at half-maximal effect; nearly all actives have a fitted effect of over 55% in size
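Growth of hTDP1-complemented DT40 Tdp1-knockout cells is measured by ATP luminescence after at least 48 hr compound exposure at 37 °C, with DMSO substituting for the 20 nM CPT used in the parallel screen.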
IL1B secr inh: inhibitors of inflammasome signaling (IL-1 beta secretion); THP-1 LPS/ATP IL-1B secretion, AlphaLISA, 16 h; stronger effect = lower value; activity change, % at 57.5 µM; hit rate 4.7% among 360,000; AID 743279; in the data active = activity change below about -50%; inconclusive = mostly about -30% to -49%
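Secreted IL-1B measured by AlphaLISA bead assay after 16 h compound exposure of THP-1 cells; compounds (final up to 57.5 uM) added 1 h before LPS (250 ng/mL) and ATP (1.25 mM) stimulation; lower signal means less secretion.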
HT1080NT lethal: kills 2HG-producing HT-1080-NT fibrosarcoma cells | Potency, µM (series often up to 46.1 µM), without a hit: top-dose activity, negative = less viability, usual class: cytotoxic | HT-1080-NT fibrosarcoma viability, CellTiter-Glo ATP luminescence, 48 h | hit rate 1.6% among 360,000;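 also: NT is the 2HG producing partner of a matched IDH1 knockdown line; potency is read from the fitted curve at half-maximal effect; 0% = DMSO-treated cells and -100% = media-only wells without cells; nearly all actives have a fitted effect of over 55% in size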
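HT-1080-NT; 750 cells/well; 5% FBS RPMI; 48 h compound, 37 degrees C; CellTiter-Glo luminescence; curve fitting and curve-class assignment.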
HT1080 IDH1KD tx: toxicity to HT-1080 IDH1 knockdown cells (counter line). HT-1080 IDH1 knockdown viability, ATP luminescence, 48 h. Potency, µM (series often up to 46.1 µM), without a hit: top-dose activity, negative = toxicity, usual class: cytotoxic. hit rate 2% among 360,000. AID 686971;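 also: potency is read from the fitted curve at half-maximal effect; 0% = DMSO wells and -100% = cell-free medium wells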
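Luminescent ATP read-out (CellTiter-Glo, 10 min at room temperature) after 48 h compound exposure at 37 °C gave viability of IDH1-knockdown HT-1080 cells. Activity was normalised to DMSO and cell-free wells, then fitted as concentration-response curves.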
* = called active by the depositor. Hits are enriched below; roughly 19% of the tested compounds scored in any of these assays. Unless noted, calls follow the shape of the dose curve; as a rule, active = well fitted curve in the direction sought with a large enough effect; inconclusive = small, poorly fitted or top-dose-only effect, or another doubt; inactive = no such curve, though single readings can be large; an effect the other way counts as inactive or inconclusive. Unless noted, % is scaled to controls: 0 for no effect and ±100 for the full control effect.

What do the screens show for `Fc1ccc(Sc2nc(-c3ccccc3)nnc2C(F)(F)F)cc1`?
TDP1 cell CPT: 5.8µM*; TDP1 cell noCPT: 13µM*; IL1B secr inh: -120.0*; HT1080NT lethal: 23.1µM*; HT1080 IDH1KD tx: 23.1µM*

What do the screens show for `OCCN1CCN(Cc2ccc3c(c2)CN(Cc2cnc(-c4ccccc4)s2)CCO3)CC1`?
TDP1 cell CPT: 4.5%; TDP1 cell noCPT: -22.0%

Results for Cc1cc(C)nc(SCC(=O)Nc2ccnc3ccccc23)n1 ?
TDP1 cell CPT: 1.64µM*; TDP1 cell noCPT: 0.651µM*; IL1B secr inh: inconclusive; HT1080NT lethal: 0.6%; HT1080 IDH1KD tx: -13.2%

What do the screens show for `CC(=O)N(Cc1ccccc1)c1c(N)nc(N)[nH]c1=O`?
TDP1 cell CPT: 8.3%; TDP1 cell noCPT: 0.1%; IL1B secr inh: -102.9*; HT1080NT lethal: 15.7%; HT1080 IDH1KD tx: 13.1%

Results for CCN(C(=O)CSc1nc2ccccc2n1Cc1ccc(C(=O)OC)cc1)c1ccccc1 ?
TDP1 cell CPT: 20.6µM*; TDP1 cell noCPT: 13µM*

Results for CCC[C@H]1CC(=O)C=C(c2ccc(OC)cc2)ON1C(=O)OC(C)(C)C ?
TDP1 cell CPT: inconclusive; TDP1 cell noCPT: inconclusive; IL1B secr inh: inconclusive; HT1080NT lethal: -12.7%; HT1080 IDH1KD tx: -3.3%

How did CCOc1cc(/C=C2/C(=N)N3C=CSC3=NC2=O)ccc1OCCCOc1ccccc1C do in these assays?
TDP1 cell CPT: 10.3µM*; TDP1 cell noCPT: 8.2µM*; IL1B secr inh: -2.5; HT1080NT lethal: inconclusive; HT1080 IDH1KD tx: inconclusive

Results for CCCSc1nnc(-c2c[nH]c3ccccc23)n1C ?
TDP1 cell CPT: inconclusive; TDP1 cell noCPT: inconclusive; IL1B secr inh: 0.0; HT1080NT lethal: inconclusive; HT1080 IDH1KD tx: 5.3%

What do the screens show for `CC1(C)CC(=O)C(N=Nc2ccc3ncsc3c2)=C(O)C1`?
TDP1 cell CPT: -27.6%; TDP1 cell noCPT: -18.1%; IL1B secr inh: 23.8; HT1080NT lethal: 4.1%; HT1080 IDH1KD tx: -0.4%

What do the screens show for `C[C@H](CO)N1C[C@H](C)[C@@H](CN(C)Cc2ccc(-c3ccccc3)cc2)Oc2c(NC(=O)Cc3ccccc3)cccc2C1=O`?
TDP1 cell CPT: inconclusive; TDP1 cell noCPT: 23.1µM*; IL1B secr inh: -23.5; HT1080NT lethal: -8.1%; HT1080 IDH1KD tx: -18.9%

Results for CC(=O)N1CCN(S(=O)(=O)c2cccc(C(=O)NC3CC3)c2)CC1 ?
TDP1 cell CPT: 23.1%; TDP1 cell noCPT: 0.9%; IL1B secr inh: 5.1; HT1080NT lethal: -2.3%; HT1080 IDH1KD tx: -5.1%

Results for COc1ccc(OC)c(NC(=O)N2CC(C)Oc3ccc(C)cc32)c1 (configuration not stated) ?
TDP1 cell CPT: inconclusive; TDP1 cell noCPT: 20.6µM*

What do the screens show for `CCn1c(=NC(=O)CS(=O)(=O)c2ccccc2)sc2cccc(OC)c21`?
TDP1 cell CPT: inconclusive; TDP1 cell noCPT: 13µM*; IL1B secr inh: -59.1*; HT1080NT lethal: 2.9%; HT1080 IDH1KD tx: -0.9%

Results for CCCCc1nc2ccccc2c(NC(=O)CNC(C)(C)C)c1CCC ?
TDP1 cell CPT: inconclusive; TDP1 cell noCPT: inconclusive; IL1B secr inh: 29.8; HT1080NT lethal: -14.7%; HT1080 IDH1KD tx: -18.4%

Results for OCCNCCCOc1cc(Cl)ccc1Cl ?
TDP1 cell CPT: inconclusive; TDP1 cell noCPT: 18.4µM*; IL1B secr inh: -2.3; HT1080NT lethal: inconclusive; HT1080 IDH1KD tx: -17.9%

How did COc1ccc2cc(N=Cc3nc(-c4ccc(C)cc4)oc3O)cnc2c1 do in these assays?
TDP1 cell CPT: 7.4%; TDP1 cell noCPT: -4.4%; IL1B secr inh: 0.0; HT1080NT lethal: 5.2%; HT1080 IDH1KD tx: 17.7%

How did O=C(Cc1ccc(Cl)c(Cl)c1)Nc1ccccc1N1CCCC1 do in these assays?
TDP1 cell CPT: 14.6µM*; TDP1 cell noCPT: inconclusive; IL1B secr inh: 13.7; HT1080NT lethal: -28.4%; HT1080 IDH1KD tx: -24.1%

How did COc1ccc(-c2noc(-c3cc(C(C)C)[nH]n3)n2)cc1 do in these assays?
TDP1 cell CPT: 20.6µM*; TDP1 cell noCPT: 18.4µM*

What do the screens show for `Cc1onc(-c2ccccc2Cl)c1C(=O)NCc1cccnc1`?
TDP1 cell CPT: -17.4%; TDP1 cell noCPT: -0.3%; IL1B secr inh: -14.0; HT1080NT lethal: -1.1%; HT1080 IDH1KD tx: -2.5%

Results for COc1ccccc1N1CCN(C(=O)c2cc3c(C)nc4ccccc4c3o2)CC1 ?
TDP1 cell CPT: 6.51µM*; TDP1 cell noCPT: 4.11µM*; IL1B secr inh: -27.5; HT1080NT lethal: inconclusive; HT1080 IDH1KD tx: -24.4%

Results for O=C1C=CC(n2cc(F)c(=O)[nH]c2=O)O1 (configuration not stated) ?
TDP1 cell CPT: 18.4µM*; TDP1 cell noCPT: inconclusive; IL1B secr inh: inconclusive; HT1080NT lethal: inconclusive; HT1080 IDH1KD tx: inconclusive

Results for O=C(Nc1c(F)cccc1F)c1ccc2c(c1)CCN2S(=O)(=O)c1ccccc1 ?
TDP1 cell CPT: inconclusive; TDP1 cell noCPT: -7.2%; IL1B secr inh: -66.7*; HT1080NT lethal: -3.8%; HT1080 IDH1KD tx: -29.5%

Results for CCC1Oc2ccc(C)cc2N(CC(=O)N2CCCC2)C1=O (configuration not stated) ?
TDP1 cell CPT: 12.4%; TDP1 cell noCPT: -9.2%; IL1B secr inh: -11.1; HT1080NT lethal: -5.5%; HT1080 IDH1KD tx: -2.6%

What do the screens show for `COc1ccc(/C=C2\N=C(C)OC2=O)cc1OC(C)=O`?
TDP1 cell CPT: inconclusive; TDP1 cell noCPT: -15.7%; IL1B secr inh: 2.3; HT1080NT lethal: 12.2%; HT1080 IDH1KD tx: 13.1%
